Data taken from the supplement of paper PMC11732987, “Enantioselective OTUD7B fragment discovery through chemoproteomics screening and high-throughput optimisation” (Communications Chemistry, 2025).

Columns and labels:
Assay in all cases: log2 ratio of Biotin-Ahx-Ub-VS probe labelling (fragment/DMSO); higher = less target engagement (more negative = stronger competition), active = hit call of the paper (q ≤ 0.05, log2 ratio ≤ -1)
Settings in all cases: compound concentration: 200 uM; treatment time: 3 h
USP34 = USP34 (UniProt Q70CQ2)
In short: (§1)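 Labelling with Biotin-Ahx-Ub-VS (0.5 µM final, 1 h) followed a 3 h triplicate treatment of HEK293T lysate (495 µg per sample, Tris/CHAPS/IGEPAL buffer with protease inhibitors) with fragment at 200 µM or vehicle. Labelled DUBs were NeutrAvidin-enriched, digested with LysC and trypsin, and run by diaPASEF LC-MS/MS. The values, average log2 fragment/vehicle ratios by unpaired t-test, come from global-median-normalised Spectronaut label-free quantities. Proteins with ≥2 unique peptides were used.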

USP36 = target: T1, USP36 (UniProt Q9P275)
T1 sequence (whole entry): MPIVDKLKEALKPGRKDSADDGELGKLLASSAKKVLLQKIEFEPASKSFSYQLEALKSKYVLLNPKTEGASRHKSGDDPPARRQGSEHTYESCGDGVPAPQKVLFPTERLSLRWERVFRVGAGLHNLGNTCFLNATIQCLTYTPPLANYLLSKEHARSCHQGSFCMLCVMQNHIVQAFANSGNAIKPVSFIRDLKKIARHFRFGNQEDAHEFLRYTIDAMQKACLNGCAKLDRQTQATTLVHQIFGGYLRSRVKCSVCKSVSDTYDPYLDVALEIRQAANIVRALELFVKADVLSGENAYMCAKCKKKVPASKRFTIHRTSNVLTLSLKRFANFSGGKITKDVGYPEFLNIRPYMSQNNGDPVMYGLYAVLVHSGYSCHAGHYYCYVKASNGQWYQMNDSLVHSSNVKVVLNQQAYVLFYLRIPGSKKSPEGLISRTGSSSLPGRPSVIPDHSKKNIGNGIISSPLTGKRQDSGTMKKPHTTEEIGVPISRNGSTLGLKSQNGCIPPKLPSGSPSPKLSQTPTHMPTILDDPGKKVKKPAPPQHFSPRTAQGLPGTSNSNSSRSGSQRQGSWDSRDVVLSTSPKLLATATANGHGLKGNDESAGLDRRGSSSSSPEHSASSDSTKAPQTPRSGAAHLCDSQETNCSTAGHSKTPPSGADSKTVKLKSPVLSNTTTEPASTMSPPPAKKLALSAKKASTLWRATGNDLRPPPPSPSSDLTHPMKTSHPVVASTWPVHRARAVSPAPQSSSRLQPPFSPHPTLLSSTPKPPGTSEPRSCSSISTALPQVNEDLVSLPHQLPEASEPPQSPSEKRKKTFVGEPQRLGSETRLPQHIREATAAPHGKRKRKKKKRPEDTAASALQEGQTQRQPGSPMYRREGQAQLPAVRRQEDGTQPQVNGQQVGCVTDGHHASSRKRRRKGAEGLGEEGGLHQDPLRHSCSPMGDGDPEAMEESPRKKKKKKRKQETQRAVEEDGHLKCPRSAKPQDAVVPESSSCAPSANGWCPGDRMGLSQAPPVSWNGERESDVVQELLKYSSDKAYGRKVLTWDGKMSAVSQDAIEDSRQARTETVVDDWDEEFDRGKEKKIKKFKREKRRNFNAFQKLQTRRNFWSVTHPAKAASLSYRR
In short: as §1

USP38 = target: T2, USP38 (UniProt Q8NB14)
T2 sequence (whole entry): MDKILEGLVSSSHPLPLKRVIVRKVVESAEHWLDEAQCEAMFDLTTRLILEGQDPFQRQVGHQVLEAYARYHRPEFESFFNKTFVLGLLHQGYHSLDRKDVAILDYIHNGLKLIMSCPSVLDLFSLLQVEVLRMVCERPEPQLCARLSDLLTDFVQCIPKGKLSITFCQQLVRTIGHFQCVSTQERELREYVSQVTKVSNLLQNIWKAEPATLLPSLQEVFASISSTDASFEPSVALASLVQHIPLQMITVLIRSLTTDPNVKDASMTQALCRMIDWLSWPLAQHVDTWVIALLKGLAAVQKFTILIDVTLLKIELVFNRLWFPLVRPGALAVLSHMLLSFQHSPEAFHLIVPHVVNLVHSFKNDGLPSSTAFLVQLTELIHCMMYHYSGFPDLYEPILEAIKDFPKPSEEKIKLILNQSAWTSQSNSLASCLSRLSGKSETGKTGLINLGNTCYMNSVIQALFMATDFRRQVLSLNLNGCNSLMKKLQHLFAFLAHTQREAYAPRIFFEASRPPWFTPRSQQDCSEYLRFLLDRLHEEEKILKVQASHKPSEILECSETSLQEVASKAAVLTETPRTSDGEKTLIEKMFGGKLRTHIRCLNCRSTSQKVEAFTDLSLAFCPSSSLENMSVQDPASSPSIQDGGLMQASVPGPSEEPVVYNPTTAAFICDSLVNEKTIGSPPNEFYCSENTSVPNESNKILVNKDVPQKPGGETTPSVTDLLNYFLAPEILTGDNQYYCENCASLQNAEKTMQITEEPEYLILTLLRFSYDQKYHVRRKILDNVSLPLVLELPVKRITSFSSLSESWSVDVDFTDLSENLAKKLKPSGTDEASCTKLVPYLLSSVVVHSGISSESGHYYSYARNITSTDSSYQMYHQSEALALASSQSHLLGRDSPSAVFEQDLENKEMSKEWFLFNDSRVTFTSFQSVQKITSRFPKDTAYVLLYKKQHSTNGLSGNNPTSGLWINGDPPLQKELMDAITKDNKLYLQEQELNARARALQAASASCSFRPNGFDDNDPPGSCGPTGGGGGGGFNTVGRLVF
In short: as §1

USP39 = target: T3, USP39 (UniProt Q53GS9)
T3 sequence (whole entry): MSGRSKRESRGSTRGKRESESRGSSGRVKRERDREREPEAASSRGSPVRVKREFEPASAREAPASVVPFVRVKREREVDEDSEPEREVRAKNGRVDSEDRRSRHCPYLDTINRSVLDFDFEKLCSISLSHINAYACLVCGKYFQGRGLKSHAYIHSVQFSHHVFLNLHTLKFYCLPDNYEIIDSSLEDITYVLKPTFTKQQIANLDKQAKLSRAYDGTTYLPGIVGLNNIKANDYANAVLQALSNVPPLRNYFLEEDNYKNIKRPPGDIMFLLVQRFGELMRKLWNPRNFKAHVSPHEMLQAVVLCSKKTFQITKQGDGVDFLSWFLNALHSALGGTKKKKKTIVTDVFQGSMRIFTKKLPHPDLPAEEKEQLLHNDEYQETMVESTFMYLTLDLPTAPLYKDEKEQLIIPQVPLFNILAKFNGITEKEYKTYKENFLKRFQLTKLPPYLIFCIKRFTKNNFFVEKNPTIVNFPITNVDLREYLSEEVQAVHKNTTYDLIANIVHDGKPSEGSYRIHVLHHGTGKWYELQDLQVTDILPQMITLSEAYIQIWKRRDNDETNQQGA
In short: as §1

USP4 = target: T4, USP4 (UniProt Q13107)
T4 sequence (whole entry): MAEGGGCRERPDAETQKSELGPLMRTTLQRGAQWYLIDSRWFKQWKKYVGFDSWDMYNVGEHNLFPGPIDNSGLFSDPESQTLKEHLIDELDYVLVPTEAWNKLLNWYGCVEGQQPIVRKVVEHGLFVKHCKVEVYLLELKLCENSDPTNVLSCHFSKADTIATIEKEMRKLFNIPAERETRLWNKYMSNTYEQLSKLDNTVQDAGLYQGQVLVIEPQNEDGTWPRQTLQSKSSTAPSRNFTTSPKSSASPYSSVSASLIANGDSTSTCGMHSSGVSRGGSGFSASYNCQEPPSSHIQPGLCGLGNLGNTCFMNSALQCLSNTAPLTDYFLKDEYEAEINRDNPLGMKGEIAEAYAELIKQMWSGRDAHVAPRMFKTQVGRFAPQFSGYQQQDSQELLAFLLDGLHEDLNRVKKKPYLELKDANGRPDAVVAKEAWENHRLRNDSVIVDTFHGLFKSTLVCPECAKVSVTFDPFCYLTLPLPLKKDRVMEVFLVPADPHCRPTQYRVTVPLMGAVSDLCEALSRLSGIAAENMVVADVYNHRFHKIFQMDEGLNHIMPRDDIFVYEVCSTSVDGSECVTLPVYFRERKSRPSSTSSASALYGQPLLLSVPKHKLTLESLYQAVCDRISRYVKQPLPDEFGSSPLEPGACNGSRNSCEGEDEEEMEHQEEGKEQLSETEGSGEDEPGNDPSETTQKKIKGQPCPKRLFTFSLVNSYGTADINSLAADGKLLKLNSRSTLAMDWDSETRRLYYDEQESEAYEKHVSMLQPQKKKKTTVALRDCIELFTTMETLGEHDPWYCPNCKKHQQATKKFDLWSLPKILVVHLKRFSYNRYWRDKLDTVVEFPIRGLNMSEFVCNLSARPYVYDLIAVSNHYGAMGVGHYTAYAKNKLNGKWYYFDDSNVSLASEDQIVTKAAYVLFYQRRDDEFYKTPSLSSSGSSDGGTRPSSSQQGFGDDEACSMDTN
In short: as §1

Measured: log2 ratio of Biotin-Ahx-Ub-VS probe labelling

Sequence of USP34 (Q70CQ2 whole entry, the tested form may be a part): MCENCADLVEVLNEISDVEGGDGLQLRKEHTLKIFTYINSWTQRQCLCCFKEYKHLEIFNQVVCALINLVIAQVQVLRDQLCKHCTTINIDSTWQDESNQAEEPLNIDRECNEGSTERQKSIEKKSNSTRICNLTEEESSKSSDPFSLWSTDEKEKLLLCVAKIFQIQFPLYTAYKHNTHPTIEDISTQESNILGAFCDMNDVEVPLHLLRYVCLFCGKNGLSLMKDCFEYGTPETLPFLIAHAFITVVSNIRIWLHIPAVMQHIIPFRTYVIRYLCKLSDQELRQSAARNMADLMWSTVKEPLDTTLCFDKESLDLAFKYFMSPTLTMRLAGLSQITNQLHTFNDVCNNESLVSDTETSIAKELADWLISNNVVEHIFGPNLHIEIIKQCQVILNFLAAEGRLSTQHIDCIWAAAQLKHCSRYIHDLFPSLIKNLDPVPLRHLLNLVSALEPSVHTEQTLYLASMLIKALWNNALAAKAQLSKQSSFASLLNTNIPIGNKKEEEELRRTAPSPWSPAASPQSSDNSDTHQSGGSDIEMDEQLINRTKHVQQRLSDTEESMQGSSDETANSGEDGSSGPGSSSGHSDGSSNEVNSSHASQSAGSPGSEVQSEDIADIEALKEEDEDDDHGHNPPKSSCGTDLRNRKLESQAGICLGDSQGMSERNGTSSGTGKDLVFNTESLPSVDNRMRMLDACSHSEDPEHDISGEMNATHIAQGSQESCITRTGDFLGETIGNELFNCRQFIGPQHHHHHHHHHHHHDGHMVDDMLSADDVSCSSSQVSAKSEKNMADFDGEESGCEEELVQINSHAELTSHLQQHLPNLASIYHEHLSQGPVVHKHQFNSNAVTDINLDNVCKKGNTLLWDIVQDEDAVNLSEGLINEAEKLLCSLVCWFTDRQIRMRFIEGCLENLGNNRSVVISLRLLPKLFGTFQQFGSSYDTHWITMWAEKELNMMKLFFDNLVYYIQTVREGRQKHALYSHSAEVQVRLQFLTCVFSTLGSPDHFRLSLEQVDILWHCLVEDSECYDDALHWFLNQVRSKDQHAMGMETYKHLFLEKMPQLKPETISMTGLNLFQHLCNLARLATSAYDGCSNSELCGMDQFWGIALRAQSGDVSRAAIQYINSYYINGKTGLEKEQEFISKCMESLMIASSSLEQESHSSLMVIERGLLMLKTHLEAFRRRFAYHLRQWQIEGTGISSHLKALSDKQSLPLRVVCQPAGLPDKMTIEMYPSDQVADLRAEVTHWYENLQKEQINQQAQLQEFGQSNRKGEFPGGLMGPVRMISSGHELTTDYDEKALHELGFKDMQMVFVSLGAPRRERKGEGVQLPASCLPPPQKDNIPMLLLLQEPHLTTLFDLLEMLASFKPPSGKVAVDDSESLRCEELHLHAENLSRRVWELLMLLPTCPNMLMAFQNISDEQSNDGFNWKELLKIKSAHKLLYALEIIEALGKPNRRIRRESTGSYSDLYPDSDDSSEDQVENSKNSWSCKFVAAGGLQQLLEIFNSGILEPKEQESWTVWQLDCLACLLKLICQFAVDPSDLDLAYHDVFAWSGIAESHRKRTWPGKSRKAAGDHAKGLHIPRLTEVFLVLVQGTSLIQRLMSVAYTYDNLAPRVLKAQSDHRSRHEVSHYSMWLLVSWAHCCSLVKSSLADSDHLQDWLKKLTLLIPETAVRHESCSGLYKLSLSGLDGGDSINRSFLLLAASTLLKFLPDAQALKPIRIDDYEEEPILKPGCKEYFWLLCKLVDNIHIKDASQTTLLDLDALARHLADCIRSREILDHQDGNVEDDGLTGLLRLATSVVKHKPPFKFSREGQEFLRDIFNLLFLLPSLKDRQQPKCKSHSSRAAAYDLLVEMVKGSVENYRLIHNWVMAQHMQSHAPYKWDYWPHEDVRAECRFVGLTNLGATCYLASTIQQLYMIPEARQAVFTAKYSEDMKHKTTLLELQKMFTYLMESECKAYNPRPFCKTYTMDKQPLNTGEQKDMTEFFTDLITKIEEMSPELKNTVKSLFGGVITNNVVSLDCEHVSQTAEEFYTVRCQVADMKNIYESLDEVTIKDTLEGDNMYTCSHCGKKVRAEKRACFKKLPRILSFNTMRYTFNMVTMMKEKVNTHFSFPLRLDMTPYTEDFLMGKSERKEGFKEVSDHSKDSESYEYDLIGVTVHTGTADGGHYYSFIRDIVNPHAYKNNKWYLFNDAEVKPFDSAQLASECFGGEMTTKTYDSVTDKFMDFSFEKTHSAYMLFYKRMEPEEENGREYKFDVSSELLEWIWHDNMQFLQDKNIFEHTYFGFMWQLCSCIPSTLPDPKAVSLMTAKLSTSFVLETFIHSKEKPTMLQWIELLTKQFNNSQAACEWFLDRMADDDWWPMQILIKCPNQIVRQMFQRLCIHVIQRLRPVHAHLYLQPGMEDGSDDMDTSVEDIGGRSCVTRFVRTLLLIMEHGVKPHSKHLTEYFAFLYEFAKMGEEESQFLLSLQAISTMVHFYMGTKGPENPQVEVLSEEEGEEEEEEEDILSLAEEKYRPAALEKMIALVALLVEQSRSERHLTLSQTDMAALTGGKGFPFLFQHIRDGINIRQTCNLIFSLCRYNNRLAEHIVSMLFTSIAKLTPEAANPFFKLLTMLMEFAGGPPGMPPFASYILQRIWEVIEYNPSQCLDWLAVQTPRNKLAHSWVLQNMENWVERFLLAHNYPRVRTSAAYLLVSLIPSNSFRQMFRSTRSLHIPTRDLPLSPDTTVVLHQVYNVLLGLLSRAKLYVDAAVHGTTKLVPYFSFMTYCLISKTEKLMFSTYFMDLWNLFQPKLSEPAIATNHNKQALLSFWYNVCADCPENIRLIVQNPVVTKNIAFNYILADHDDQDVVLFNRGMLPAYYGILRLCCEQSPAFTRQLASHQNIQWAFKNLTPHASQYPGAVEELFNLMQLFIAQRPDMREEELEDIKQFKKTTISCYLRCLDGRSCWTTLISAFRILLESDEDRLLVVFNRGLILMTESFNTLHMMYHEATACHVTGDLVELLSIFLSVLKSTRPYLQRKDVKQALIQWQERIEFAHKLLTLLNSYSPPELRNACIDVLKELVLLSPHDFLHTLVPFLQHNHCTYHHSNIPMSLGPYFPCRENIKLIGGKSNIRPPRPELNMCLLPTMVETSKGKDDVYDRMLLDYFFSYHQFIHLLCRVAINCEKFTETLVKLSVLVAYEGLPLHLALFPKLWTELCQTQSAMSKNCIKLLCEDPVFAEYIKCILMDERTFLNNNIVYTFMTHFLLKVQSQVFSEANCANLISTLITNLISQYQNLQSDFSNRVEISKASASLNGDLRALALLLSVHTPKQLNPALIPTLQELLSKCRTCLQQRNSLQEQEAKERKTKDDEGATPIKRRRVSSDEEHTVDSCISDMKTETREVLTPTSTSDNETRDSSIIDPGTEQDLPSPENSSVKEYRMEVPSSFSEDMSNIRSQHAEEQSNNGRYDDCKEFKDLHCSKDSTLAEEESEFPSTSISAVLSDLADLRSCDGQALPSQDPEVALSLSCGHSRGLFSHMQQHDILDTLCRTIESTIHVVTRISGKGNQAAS

O=C(CCl)Nc1ccc(F)cc1Cl
inactive: USP34 -0.452 | USP36 0.0206 | USP38 -0.165 | USP39 0.253 | USP4 -0.129
